HPGD inh: qHTS Assay for Inhibitors of HPGD (15-Hydroxyprostaglandin Dehydrogenase) | Potency, µM, without a hit: top-dose activity change, negative = inhibition, actives largely listed as inhibitors | 150,000 tested, 4.3% active | AID 894, 2007 | 15-hydroxyprostaglandin dehydrogenase [NAD(+)] (Homo sapiens), P15428 | purified HPGD, NADH fluorescence kinetic, PGE2 substrate; active = well fitted inhibition curve with a large enough effect, not every such curve was filed as active; inconclusive = small, poorly fitted or top-dose-only effect, or another doubt; inactive = no such curve, though single readings can be large or run the other way; note: potency is the fitted concentration of half-maximal effect
Target sequence (P15428 whole entry, looked up): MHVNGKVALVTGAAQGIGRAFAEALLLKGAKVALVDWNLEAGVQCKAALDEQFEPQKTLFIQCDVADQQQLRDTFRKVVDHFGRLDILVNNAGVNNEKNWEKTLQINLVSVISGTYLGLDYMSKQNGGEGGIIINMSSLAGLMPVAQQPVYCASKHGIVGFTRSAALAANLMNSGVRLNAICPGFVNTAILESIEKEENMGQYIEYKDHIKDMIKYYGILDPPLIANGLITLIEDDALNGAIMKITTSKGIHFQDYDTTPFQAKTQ
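20 nM HPGD preincubated 15 min at room temperature with compound in 50 mM Tris-HCl pH 8, 0.01% Tween 20. Started with 1 mM NAD+ and 30 uM prostaglandin E2; NADH fluorescence (360/450 nm) read 5 times over 30-s intervals, last minus first.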
GLA inh pH 4.5: qHTS Assay for Inhibitors of Human alpha-Galactosidase at pH 4.5; Alpha-galactosidase A (Homo sapiens), P06280; activity change, negative = inhibition, % at 105 µM; purified enzyme, 4-MU-alpha-Gal fluorescence, pH 4.5; 230,000 tested, under 10 active;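 note: 0% = full activity with enzyme and -100% = basal without enzyme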
ALDH1A1 block: qHTS Assay for Inhibitors of Aldehyde Dehydrogenase 1 (ALDH1A1) | Aldehyde dehydrogenase 1A1 (Homo sapiens), P00352 | Purified ALDH1A1, NADH fluorescence, propionaldehyde substrate | Potency, µM (titrated, usually from 75.3 µM), without a hit: at the top dose activity, negative = inhibition, usual class: inhibitors | 220,000 tested, 7.3% active | AID 1030, 2008; active = well fitted inhibition curve with a large enough effect, not every such curve was filed as active; inconclusive = small, poorly fitted or top-dose-only effect, or another doubt; inactive = no such curve, though single readings can be large or run the other way;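 note: potency is the fitted concentration of half-maximal effect; plate controls were no enzyme wells and a reference inhibitor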
PNC assembly inh: High Content Assay for Compounds that inhibit the Assembly of the Perinucleolar Compartment; PC3M PTB-GFP, PNC prevalence imaging, 16 h; stronger effect = lower value; activity change (PNC), negative = inhibition, % at 10 µM; 140,000 tested, 3.1% active;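 active = readout at or below -70, meaning at least 70% loss of cells showing the perinucleolar compartment, a nuclear body marking cancer cells; inconclusive = readout between -30 and a set limit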;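 note: plate controls were DMSO wells for no effect and camptothecin positive control wells for full effect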
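PC3M cells stably expressing PTB-GFP, 750–1000 cells/well, treated 16 h at 37 °C with compound (23 nl of library stock), in duplicate. After paraformaldehyde fixation and Hoechst stain, imaged at 20x; PNC prevalence scored by image analysis.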
ALOX12 inhib: qHTS Assay for Inhibitors of 12-hLO (12-human lipoxygenase). Polyunsaturated fatty acid lipoxygenase ALOX12 (Homo sapiens), P18054. purified 12-hLO, xylenol orange hydroperoxide absorbance. Potency, µM (titrated, usually from 57.1 µM), for inactives: at the highest dose activity change, negative = inhibition, hits mostly inhibitors. 150,000 tested, 0.12% active; note: potency is the fitted concentration of half-maximal effect; nearly all actives have a fitted effect of over 55% in size
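Lipoxygenase turnover measured by absorbance at 573 and 405 nm after Fe-XO development. Human 12hLO 150 nM, arachidonate 40 uM, pH 7.0 Hepes buffer with detergent; 15 min compound preincubation, 30 min reaction.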
aGal spleen mod: qHTS Assay for Inhibitors and Activators of Human alpha-Galactosidase From Spleen Homogenate; Alpha-galactosidase A (Homo sapiens), P06280; human spleen homogenate, 4MU-alpha-Gal fluorescence, 40 min; Potency, µM (series often up to 80 µM), inactives show at the top dose activity change, negative = inhibition, usual class: inhibitors; 240,000 tested, 0.008% active;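 note: potency is the fitted concentration of half-maximal effect; 0% = enzyme with vehicle and -100% = no enzyme basal signal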
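qHTS titration in buffer at pH 5.0. Alpha-galactosidase activity in spleen homogenate was measured via 4-methylumbelliferone release from 1 mM fluorogenic substrate after 40 min at 37C and a pH 10 stop. AC50 came from Hill fits of control-normalized data.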
Starred values were filed as active, the others as inactive; ? = inconclusive; . = not tested or not shown; [ ] = dose if it differs, or a comment. In the library only some 10% were active in any assay of this set; here they are far more common. Unless noted, calls come from the whole dose curve; as a rule, active = well fitted curve in the direction sought with a large enough effect; inconclusive = small, poorly fitted or top-dose-only effect, or another doubt; inactive = no such curve, though single readings can be large; an effect the other way counts as inactive or inconclusive. Unless noted, % is set by controls: 0 for no effect and ±100 for the full control effect.

SMILES	HPGD inh	GLA inh pH 4.5	ALDH1A1 block	PNC assembly inh	ALOX12 inhib	aGal spleen mod
O=C1N/C(=C/c2ccc(N3CCCC3)cc2)C(=O)N1c1ccccc1	-8%	-2	-9%	65	-2%	0%
O=c1cc(N2CCc3ccccc32)[nH]c(=O)n1-c1ccccc1Cl	.	10	-7%	.	.	-14%
COc1ccc(CCNC(=O)C2CCN(S(=O)(=O)N3CCCCCC3)CC2)cc1OC	-7%	0	7.9µM*	-6	0%	2%
Oc1ccc(-c2nc(-c3ccc(O)c(O)c3)cs2)cc1	?	-2	11µM*	-101*	5µM*	6%
COC(=O)Cn1c(=NC(=O)c2ccc([N+](=O)[O-])s2)sc2cc(Br)ccc21	-14%	2	8.9µM*	-93*	-2%	-5%
Cc1cccc(/C=C2/SC(=O)N(Cc3ccccc3Cl)C2=O)n1	-13%	-2	3.2µM*	22	-3%	0%
COc1cc(NC(=O)CN2CCN(c3ccccc3F)CC2)cc(OC)c1	-3%	-27	22µM*	?	-5%	-19%
Cc1cnc(SCc2ccc(Cl)cc2Cl)[nH]c1=O	.	1	.	.	.	2%
Cc1cc(C)cc(OCC(=O)Nc2ccc3c4c(cccc24)CC3)c1	-12%	12	0%	9	-1%	-3%
CC1=[N+](C)c2c(ccc3cccnc23)C1(C)C	.	1	?	.	.	-39%
Cc1c(C(=O)OC2CCCC2C)[nH]c2c1C(=O)CCC2 (centres undefined)	-15%	-1	8.9µM*	22	-8%	1%
Cc1ccccc1-n1nnnc1SCC(=O)c1c(N)n(C)c(=O)n(C)c1=O	.	1	0.35µM*	.	.	-7%
O=c1[nH][nH]c(=S)n1C1CCCCC1	.	4	1.3µM*	.	.	-7%
Cn1nnnc1SCC(=O)N1c2ccccc2Sc2ccccc21	-10%	1	5%	?	1%	0%
CC1(C)Cc2nc3oc4c(N5CCOCC5)ncnc4c3cc2CO1	?	-11	?	-109*	1%	-22%
Cc1ccc(S(=O)(=O)N(C)C)cc1NC(=O)CCc1c[nH]c2ccccc12	.	1	4.5µM*	.	.	-5%
CN(C)c1ncc2nc(-c3cc(F)cc(F)c3)c(=O)n(-c3ccccc3)c2n1	.	.	18%	.	.	11%
Cc1ccc(C(=O)N2CCN(C(=O)c3ccc(C)cc3)C2)cc1	.	-15	?	.	.	5%
O=C1c2ccccc2C(=O)N1Cc1ccco1	-6%	-5	-16%	2	-6%	4%
CCCCn1c(CN2CCN(C(=O)OCC)CC2)nc2c1c(=O)n(C)c(=O)n2C	-8%	2	?	?	1%	-2%
COc1ccc(CN(C(=O)CSc2nnc(-c3ccccc3C)o2)c2ccc(F)cc2)cc1	?	-10	2.5µM*	72	-4%	8%
CC(=O)N1CCC[C@@]2(CCN(Cc3cc(C(F)(F)F)cc(C(F)(F)F)c3)C2)C1	-4%	.	1%	.	-6%	23%
Cc1ccc(S(=O)(=O)N2CCN(CC(=O)NC3CCCc4ccccc43)CC2)cc1C (centres undefined)	-10%	-5	0.45µM*	36	-11%	-6%

Screening results deposited in PubChem by National Center for Advancing Translational Sciences (NCATS).
